These results are taken from PubChem BioAssay (Tox21).

Inconclusive results are not listed. Where a call stands in place of a potency, no number is given. Activity calls are given as the source filed them. Calls come from the whole dose curve; as a rule, active = well fitted cell-killing curve with a large enough effect in the repeat runs; inconclusive = weak or mixed curves, or effect the other way; inactive = flat fitted curve, though single readings scatter.
Potency is the fitted concentration of half-maximal effect.

This assay in a line: cAMP Responsive Elements (CRE) small molecule antagonists, cell-based qHTS assay: qHTS cell viability counter screen (AID 2060913). Note: nearly all actives have a fitted effect of over 40% in size. As to conditions: CRE-bla HEK293T viability, CellTiter-Glo luminescence, 5 h; series mostly up to 92.4 µM. The method in brief:
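CRE-bla HEK293T cells were seeded in assay medium with 10% dialyzed FBS, incubated 18 hrs at 37 C, then exposed to compounds plus 0.25 uM final NKH477 for 3 hrs. Viability was read by CellTiter-Glo luminescence after 30 min, in the same wells.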
Consider `C1CC2OC2CC1C1CO1` (stereo not given), for which the Potency result was “inactive”. In the case of `O=C1c2ccccc2C(=O)C1C(=O)C(c1ccccc1)c1ccc(Cl)cc1` (stereo not given), the Potency result was “inactive”. Under `O=C(Nc1ccccc1)Nc1cnns1` stands “inactive”; under `CCCCCCCCCCCCCN1CC(C)OC(C)C1` (stereo not given), “inactive”. As for `COP(=S)(OC)SCn1nnc2ccccc2c1=O`, the Potency entry is “inactive”.

With `ClCCOCOCCCl`, the Potency entry was “inactive”. Consider `ClCCBr`, for which the Potency result was “inactive”. As for `Cc1nnc2n1-c1sc(CCC(=O)N3CCOCC3)cc1C(c1ccccc1Cl)=NC2`, the Potency entry was “inactive”.

Turning to `CCOS(=O)(=O)OCC`, the Potency entry is “inactive”. Consider `COC(=O)Cc1ccccc1`, for which the Potency result is “inactive”. Under `O=c1[nH]oc2c1CCNC2` stands “inactive”; under `O=C(NC(=O)c1ccccc1Cl)Nc1ccc(OC(F)(F)F)cc1`, “inactive”.

Regarding `Nc1ccc(Sc2ccc(N)cc2)cc1`, the Potency result is “inactive”.

On to `C[C@]12CC[C@@H](O)C[C@@H]1CC[C@@H]1[C@@H]2CC[C@]2(C)C(=O)CC[C@@H]12`, for which the Potency entry is “inactive”. For `CC(C)C(Nc1ccc(C(F)(F)F)cc1Cl)C(=O)OC(C#N)c1cccc(Oc2ccccc2)c1` (stereo not given), the Potency result was “inactive”. For `CCCCCCCCCCCOC(=O)c1ccccc1C(=O)OCCCCCCCCCCC`, the Potency entry was “inactive”. Turning to `CC1(C)C(C(=O)OC(C#N)c2cccc(Oc3ccccc3)c2)C1(C)C` (stereo not given), the Potency result was “inactive”.

`Cc1cc(C)cc(OP(=O)(Oc2cc(C)cc(C)c2)Oc2cc(C)cc(C)c2)c1`: the Potency entry is “inactive”. Under `Cc1ccc([N+](=O)[O-])cc1` stands “inactive”. As for `CNCC(=O)c1ccc(O)c(O)c1`, the entry is “inactive”. As for `CN(C)C(=S)[S-].CN(C)C(=S)[S-].[Cu+2]`, the figure is 13.2 µM (active); as for `CCOc1ccc(C(C)(C)COCc2cccc(Oc3ccccc3)c2)cc1`, “inactive”.

Take `CCC[N+]1(C)CCCCC1`: the Potency result is “inactive”.

Turning to `NC(=O)c1ccc(N)nc1`, the Potency result was “inactive”. `C=CCN1CC[C@]23c4c5ccc(O)c4O[C@H]2C(=O)CC[C@@]3(O)[C@H]1C5`: the Potency entry is “inactive”. `COc1ccccc1N1CCNCC1`: the Potency entry was “inactive”. Take `CCOC(=O)COc1cc(-c2nn(C)c(OC(F)F)c2Cl)c(F)cc1Cl`: the Potency entry is “inactive”.

Turning to `O=[N+]([O-])c1cccc2cccc([N+](=O)[O-])c12`, the Potency entry was “inactive”.

Consider `CN(C)CCO`, for which the Potency result was “inactive”. As for `CN=CNc1ccc(C)cc1C`, the entry is “inactive”.

In the case of `O=[N+]([O-])c1cc([As](=O)(O)O)ccc1O`, the Potency entry was “inactive”. Under `O=C(Oc1ccc(Br)cc1)N1CCN2CCC1CC2` stands “inactive”; under `O=[N+]([O-])c1ccc(O)c([N+](=O)[O-])c1`, 54.5 µM (active); under `CCCCOC(=O)[C@@H](C)Oc1ccc(Oc2ccc(C#N)cc2F)cc1`, “inactive”. As to `COP(=S)(OC)Oc1ccc([N+](=O)[O-])cc1Cl`, the Potency entry is “inactive”. Consider `ClCC1CO1` (stereo not given), for which the Potency result was “inactive”. `CC(C)(C)CC(C)(C)c1ccc(O)cc1`: the Potency is 43.3 µM (active). Regarding `Nc1cc2c3c(c1)C(c1ccccc1)=N[C@@H](NC(=O)c1cccnc1)C(=O)N3CC2`, the Potency entry is “inactive”. For the molecule `O=C(NC(=O)c1c(F)cccc1F)Nc1ccc(OC(F)(F)C(F)OC(F)(F)F)c(Cl)c1` (stereo not given), the Potency entry was “inactive”.

With `CCOP(=S)(Oc1cnc(C(C)(C)C)nc1)OC(C)C` (stereo not given), the Potency result is “inactive”.
